Source: PubChem BioAssay (NCI)
Compounds without any hit were thinned out: in the full panel of roughly 83,000, 20% have a hit.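 48-hour exposure, single concentration, 96-well plates; percent growth endpoint where 0 means no net growth. Active: below 10.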 Unmarked numbers belong to inactive results. The source made the active and inactive calls.

Test system: NCI-H460 lung
Assay: NCI-60 one-dose screen, 48 h (100 = growth as untreated, 0 = no growth, -100 = all killed)
Details: 10 µM
Description: Growth inhibition of the NCI-H460 human Non-Small Cell Lung tumor cell line is measured as a screen for anti-cancer activity. Cells are grown in 96 well plates and exposed to the test compound for 48 hours. Compounds are tested at a single concentration, which is 10^-5 M for most compounds. The reported endpoint is percent growth (GI% or GIPRCNT), where numbers from 0 - 100% represent growth inhibition, and numbers from -100% - 0 represent cell death. For example, a value of 40 represents 60% growth inhibition. A value of 0 means no net growth occurred over the course of the experiment. A value of -40 indicates 40% of cells at the beginning of the experiment died by the end of the experiment. A value of -100 means all cells are dead at the end of the experiment.
NCI-60 Human Tumor Cell Lines Screen was performed using the standard one-dose NCI protocol, which is described in more detail at https://dtp.cancer.gov/discovery_development/nci-60/default.htm.
Compounds with GIPRCNT values below 10 were considered active. Activity score was based on GIPRCNT using the following formula: […]
Score is 0 for GIPRCNT values of 100 or above, 50 for GIPRCNT values of 0, and 100 for GIPRCNT values of -100.

Point of comparison: O=C1c2c(c(=O)[nH]c3ccccc23)CCN1Cc1ccccc1, growth 108%. Against it:
- COc1cc2cc(Oc3ccc(NC(=O)c4cc(C(F)(F)F)cc(C(F)(F)F)c4)cc3)c(C)nc2cc1OC — lower, 26.9%
- COc1cc2c3c(n(C4CCN(C)CC4)c(=O)c2cc1OC)-c1cc2c(cc1C3=O)OCO2 — lower, 19.8%
- O=C1NC(=O)c2c(CCCSc3nc4ccccc4c(=O)n3CCc3ccccc3)cccc21 — lower, 83.8%
- CCN(CC)CCOc1cccc2c1C(=O)c1ccccc1C2=O — lower, 101%
- Nc1nc(-c2ccc(Cl)cc2)cc(-c2cc3ccccc3oc2=O)n1 — lower, 101%
- O=C(Nc1cc([N+](=O)[O-])c2[nH]c(=O)c3ccccc3c2c1)C(F)(F)F — lower, 38.4%
- CCCc1cn(CC(=O)Nc2nc3ccccc3s2)nn1 — lower, 103%
- CC(=O)[C@H]1CC[C@]2(C)[C@@H]1CC[C@@H]1[C@@]3(C)CC(CCC#N)(CCC#N)C(=O)C(C)(C)[C@@H]3CC[C@]12C — lower, 101%
- O=C(COc1cccc(/C=C2\CSc3ccccc3C2=O)c1)c1ccc(Cl)cc1 — lower, 68.5%
- COc1ccccc1-n1c(-c2csc(NC(C)=O)n2)n[nH]c1=S — higher, 109%
- CCOC(=O)c1cc(C(=O)c2ccc(F)cc2F)n2ccccc12 — lower, 97.5%
- COc1ccc(-c2cc(-c3cc(OC)ccc3OC)nc(N)c2C#N)cc1 — lower, 52.5%
- O=[N+]([O-])c1cccc(/C=N/NC(=S)NC23CC4CC(CC(C4)C2)C3)c1 — lower, 56.4%
- CC(C)[N+]1(C)C2CC[C@@H]1CC(OC(=O)C(CO)c1ccccc1)C2 (stereo not given in full) — the same, 108%
- COc1ccc(Cl)cc1Nc1nc(C(F)(F)F)ccc1C(=O)N/N=C/c1ccc(Cl)cc1 — lower, 26.9%
- Clc1ccc(Cc2ccncc2)cc1 — higher, 113%
- CCOC(=O)CC(S(=O)(=O)c1ccccc1)S(=O)(=O)c1ccccc1 — lower, 103%
- COc1cc(C)ccc1Oc1nc(Nc2ccc(N3CCOCC3)cc2)ncc1NC(=O)Nc1cc(C(F)(F)F)cc(C(F)(F)F)c1 — lower, 24.7%
- CS(=O)(=O)c1nccc(-c2c(-c3cccc(OCCc4ccccc4)c3)nc3sccn23)n1 — lower, 106%
- COc1cc2c(Nc3ccc(-c4ccc(N)cc4)cc3)ncnc2c(OC)c1OC — lower, 19.9%
- CC(C)(C)OC(=O)CN1CCc2c(sc3ncnc(N/N=C/c4cccc5ccccc45)c23)C1 — lower, 20.9%
- C#CC(C)(O)[C@@H]1C[C@H](CC(=O)O)C1(C)C (stereo not given in full) — higher, 116%
- CS(=O)(=O)c1nccc(-c2c(-c3cccc(OCCN4CCOCC4)c3)nc3sccn23)n1 — lower, 101%
- CN(C)CCOc1cccc(NC2=C(Cl)C(=O)C(Nc3cccc(OCCN(C)C)c3)=C(Cl)C2=O)c1 — lower, 55.4%
- CC1CCCC(C(=O)O)C1C(=O)O (stereo not given) — lower, 104%
- CC(C1=C(CN(C(=O)Cc2cn(-c3ccccc3)nc2-c2ccc(Cl)cc2)C(C)C)Cc2ccccc21)c1ccccn1 (stereo not given) — lower, 53.1%
- COc1cc2nc(SCC(=O)Nc3cc(OC)c(OC)c(OC)c3)n(Cc3ccccc3)c(=O)c2cc1OC — lower, 68.7%
- COc1ccc(-c2csc(NC(=O)c3ccc(Cc4n[nH]c(=O)c5cccnc45)cc3)n2)cc1 — lower, 97.4%
- Cc1cccc(N=Cc2ccccc2O)c1C — higher, 114%
- OCC1OC(n2cnc3c(NCc4ccco4)ncnc32)C(O)C1O (stereo not given) — lower, 23.1%
- COc1ccc(-c2nn(-c3cccc(Cl)c3)cc2-c2cc(-c3ccccc3)[nH]c(=O)c2C#N)cc1 — lower, 31.6%
- CC(C)C1=C(O)C2=C(C(=O)C1=O)[C@@]1(C)CCCC(C)(C)[C@@H]1CC2 — lower, 37.6%
- COc1cc(-c2ccc(N=Nc3ccc4c(S(=O)(=O)O)ccc(N)c4c3O)c(OC)c2)ccc1N=Nc1ccc2c(S(=O)(=O)O)ccc(N)c2c1O — the same, 108%

In the case of CC1/C=C/C=C/C=C/C=C/C=C/C=C/C=C/C(O[C@@H]2O[C@H](C)[C@H](O)[C@@H](O)[C@@H]2N)CC(O)C(C(=O)O)C(O)CC(=O)CC(O)CC(O)CC(O)CC(=O)CCCC(=O)CC(=O)OC1C(C)CC(C)C(O)CC(=O)c1ccc(N)cc1 (stereo not given in full), the growth is reported as -81.8% (active).
With O=C(CN(C1CCCCC1)C1CCCCC1)Nc1ccc(S(=O)(=O)c2ccc(NC(=O)CN(C3CCCCC3)C3CCCCC3)cc2)cc1 the growth was -9.66% (active).
With O=C(CCl)Nc1ccc(Cc2ccc(NC(=O)CCl)cc2)cc1 the growth was -29.3% (active).
With O=C1/C=C/[C@@H](O)[C@@H]2C[C@@H](O)C[C@H]2/C=C/CCC[C@H](CCc2ccc(C(F)(F)F)cc2)O1 the growth was 9.42% (active).
For C/C=C/C1=CN2C(=O)c3cc(OC4OC(C)C(NC)C(C)(O)C4O)c(C)c(O)c3N=C[C@@H]2C1 (stereo not given in full), the growth was -13.8% (active).
For COc1cc(-c2nn(-c3cccc(NC(=O)NCCNS(=O)(=O)c4ccc(Cl)cc4)c3)cc2-c2ccncc2)ccc1Cl, the growth was 1.86% (active).
